Source: the supplement of paper PMC10670038
Where a name gives a salt, the structure may show the parent alone. ± gives the standard deviation of the averaged measurements. Whole data set: some 2,000 compounds, median “relative cell viability vs DMSO, compound + 0.2 uM CuET” near 1, cut for the lowest 2% near 0.25. The sample as a whole holds a higher share of the lowest values than the screen did.

system: TE10; assay: relative cell viability vs DMSO, compound + 0.2 uM CuET (fraction); TE10 is an esophageal squamous carcinoma line; higher = less cytotoxic; settings: 2 µM; co-treatment: CuET (bis(diethyldithiocarbamate)copper) 0.2 uM; 48 h
Experimental: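 TE10 ESCC cells (1,000/well, 384-well plates) were treated with Selleck bioactive library compounds at 2 uM combined with 0.2 uM CuET (copper diethyldithiocarbamate) for 48 h. Viability was read by CellTiter-Glo and expressed relative to DMSO wells. Two technical replicates (A, B).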

Compound | relative cell viability
CC(=O)OC12COC1CC(O)C1(C)C(=O)C(O)C3=C(C)C(O)CC(O)(C(OC(=O)c4ccccc4)C21)C3(C)C (stereo not given) [10-Deacetylbaccatin-III] | 0.849 ± 0.011
CC(C)=CCC[C@]1(C)C=Cc2c(O)c3c(c(CC=C(C)C)c2O1)O[C@]12C(=C[C@@H]4C[C@H]1C(C)(C)O[C@@]2(C/C=C(/C)C(=O)O)C4=O)C3=O [Gambogic Acid] | 0.2853 ± 0.00092
CC1=C(O)C(=O)C=C2C1=CC=C1[C@@]2(C)CC[C@@]2(C)[C@@H]3C[C@](C)(C(=O)O)CC[C@]3(C)CC[C@]12C [Celastrol] | 0.154 ± 0.0064
NCC(O)c1ccc(O)cc1 (racemic) [(+,-)-Octopamine HCl] | 0.697 ± 0.56
C=C[C@H]1CN2CC[C@H]1C[C@H]2[C@H](O)c1ccnc2ccccc12 [Cinchonidine] | 1.03 ± 0.057
Cc1cc(C(=O)CN2CCCC2)c(C)n1-c1ccc(F)cc1 | 0.959 ± 0.085
N#CC(C#N)=Cc1ccc(O)c(O)c1 | 0.937 ± 0.14
CCN1CCN(C(=O)Cc2ccc(Nc3ncc(F)c(Nc4ccc(C(=O)Nc5ccccc5Cl)cc4)n3)cc2)CC1 [Aurora A Inhibitor I] | 0.182 ± 0.01
C[C@@H]1CC[C@H]2[C@@H](C)C(=O)O[C@@H]3O[C@@]4(C)CC[C@@H]1[C@]32OO4 [Artemisinin] | 1.08 ± 0.11
O=c1cccc2n1C[C@@H]1CNC[C@H]2C1 [Cytisine] | 1.07 ± 0.033
